In PubChem BioAssay (NCATS):
Results filed as inconclusive are left out. Activity calls are given as the source filed them. Calls come from the whole dose curve.

What was measured:
[1] = Primary qHTS for inhibitors of SARS-S pseudo-typed particle cell entry (AID 1479145); note: nearly all actives have a fitted effect of over 45% in size
[2] = Primary qHTS for Huh7 cytotoxicity: counterscreen for inhibitors of MERS-S pseudotyped particle cell entry (AID 1479147)
[3] = Primary qHTS for inhibitors of MERS-S pseudo-typed particle cell entry (AID 1479149); note: nearly all actives have a fitted effect of over 60% in size
[4] = Primary qHTS for Vero E6 cytotoxicity: counterscreen for inhibitors of SARS-S pseudo-typed particle cell entry (AID 1479150)

Measured: Potency

C[N+]12CCC(CC1)C(OC(=O)C(O)(c1ccccc1)c1ccccc1)C2 (centres undefined)
inactive: all assays above

NC(=O)CC[C@@H](N)C(=O)O
inactive: all assays above

Cc1c(C(=O)NN2CCCCC2)nn(-c2ccc(Cl)cc2Cl)c1-c1ccc(Cl)cc1
inactive: all assays above

CC1(C)[C@@H](OC(=O)CCC(=O)O)CC[C@]2(C)[C@H]3C(=O)C=C4[C@@H]5C[C@@](C)(C(=O)O)CC[C@]5(C)CC[C@@]4(C)[C@]3(C)CC[C@@H]12
inactive: all assays above

C[C@]1(Cn2ccnn2)[C@H](C(=O)O)N2C(=O)C[C@H]2S1(=O)=O
inactive: all assays above

CCCCCC1Nc2cc(C(F)(F)F)c(S(N)(=O)=O)cc2S(=O)(=O)N1 (centres undefined)
inactive: all assays above

O=C1C(CCS(=O)c2ccccc2)C(=O)N(c2ccccc2)N1c1ccccc1 (centres undefined)
inactive: all assays above

O=c1cc(CO)occ1O
inactive: all assays above

CC1(C)S[C@@H]2[C@H](N=CN3CCCCCC3)C(=O)N2[C@H]1C(=O)O
inactive: all assays above

CCN(CC)CC(=O)Nc1c(C)cccc1C
inactive: all assays above

C=CCCCCCCCCC(=O)O
inactive: all assays above

Nc1ccc(S(=O)(=O)Nc2nccs2)cc1
inactive: all assays above

C[N+](C)(C)CCCCCCCCCC[N+](C)(C)C
inactive: all assays above

CCOC(=O)c1cccc(N)c1
inactive: all assays above

CN1C(=O)CC(c2ccccc2)C1=O (centres undefined)
inactive: all assays above

CCN1CCN(c2cc(-c3ccc(F)cc3)c3c(n2)CCCCCC3)CC1
inactive: all assays above

O=S1(=O)OC(c2ccc(O)cc2)(c2ccc(O)cc2)c2ccccc21
inactive: all assays above

CNC(=O)Oc1ccc2c(c1)[C@]1(C)CCN(C)[C@@H]1N2C
inactive: all assays above

CC(=O)Oc1ccc(C(=C2CCCCC2)c2ccc(OC(C)=O)cc2)cc1
inactive: all assays above

CN1C[C@H](C(=O)N[C@]2(C)O[C@@]3(O)[C@@H]4CCCN4C(=O)[C@H](Cc4ccccc4)N3C2=O)C[C@@H]2c3cccc4[nH]cc(c34)C[C@H]21
inactive: [1] | [2] | [4]

Cc1ccc(O)cc1
inactive: all assays above

NC(=O)C1(N2CCCCC2)CCN(CCCC(=O)c2ccc(F)cc2)CC1
inactive: all assays above

CCC(C(=O)OCCN1CCOC(c2ccccc2)C1C)c1ccccc1 (centres undefined)
inactive: all assays above

O=C(O)CNC(=O)c1ccccc1I
inactive: [1] | [2] | [4]

FC(F)(F)C(F)(F)C(F)(F)C(F)(F)C(F)(F)C(F)(F)C(F)(F)C(F)(F)Br
inactive: [1] | [2] | [4]

CSc1ccc(C(=O)c2[nH]c(=O)[nH]c2C)cc1
inactive: all assays above

C[C@H]1COc2c(C3(N)CC3)c(F)cc3c(=O)c(C(=O)O)cn1c23
inactive: all assays above

CC(C)[C@@H]1CC[C@@H](C)CC1=O
inactive: [1] | [2] | [4]

C[N+]1(CC2COC(c3ccccc3)(C3CCCCC3)O2)CCCCC1 (centres undefined)
inactive: [1] | [2] | [4]

C#C[C@]1(O)CC[C@H]2[C@@H]3CCC4=CC(=O)CC[C@@H]4[C@H]3CC[C@@]21C
inactive: all assays above

CCN(CCCc1ccccc1)CCCc1ccccc1
inactive: [1] | [2] | [4]

CC[C@H](c1ccc(O)cc1)[C@@H](CC)c1ccc(O)cc1
inactive: [1] | [2] | [4]

CCN(CC)CC(=O)OCC(=O)[C@@]1(O)CC[C@H]2[C@@H]3CCC4=CC(=O)CC[C@]4(C)[C@H]3[C@@H](O)C[C@@]21C
inactive: [1] | [2] | [4]
